# Test results from PubChem BioAssay (NCATS).
# Values joined by “and” are separate entries in the source; they are usually repeats but may differ in a detail not shown here. Equal entries are not always repeated. Values without a mark were called inactive. Inconclusive results are not listed. Active and inactive are the calls of the source. The call rests on the fitted dose curve; in most records, active means well fitted curve in the direction sought with a large enough effect; inconclusive means small, poorly fitted or top-dose-only effect, or another doubt; inactive means no such curve, though single readings can be large; an effect the other way counts as inactive or inconclusive.
# How the values were obtained:
# [1] = target: Cytochrome P450 3A4 (Homo sapiens) (UniProt P08684); test: qHTS Assay for Inhibitors and Substrates of Cytochrome P450 3A4 (AID 884); further: potency means the concentration at half of the fitted maximal effect; nearly all actives have a fitted effect of over 50% in size
# Sequence of Cytochrome P450 3A4 (Homo sapiens) (P08684 whole entry, looked up): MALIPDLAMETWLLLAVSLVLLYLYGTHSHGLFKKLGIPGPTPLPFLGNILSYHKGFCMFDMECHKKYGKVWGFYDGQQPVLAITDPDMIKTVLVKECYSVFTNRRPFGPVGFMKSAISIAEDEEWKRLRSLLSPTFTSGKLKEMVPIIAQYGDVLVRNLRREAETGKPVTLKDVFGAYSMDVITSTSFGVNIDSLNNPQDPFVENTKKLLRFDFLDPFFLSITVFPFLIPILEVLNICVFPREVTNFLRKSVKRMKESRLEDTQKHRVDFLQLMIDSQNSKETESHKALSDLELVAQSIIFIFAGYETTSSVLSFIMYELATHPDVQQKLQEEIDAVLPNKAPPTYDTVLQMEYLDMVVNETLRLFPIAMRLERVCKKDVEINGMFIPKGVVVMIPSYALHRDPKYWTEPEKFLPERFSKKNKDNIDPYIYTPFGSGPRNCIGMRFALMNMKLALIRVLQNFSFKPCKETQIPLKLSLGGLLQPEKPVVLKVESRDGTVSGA
# How it was run: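 Luminescent readout of luciferin produced by CYP3A4 (20 nM) dealkylation of Luciferin-PPXE, 25 uM (its KM). NADPH-driven reaction ran 60 min at RT after 10 min compound preincubation; data scaled to 57 uM ketoconazole as 100% inhibition.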
# [2] = target: Cytochrome P450 3A4 (Homo sapiens) (UniProt P08684); test: qHTS Assay for Activators of Cytochrome P450 3A4 (AID 885); further: nearly all actives have a fitted effect of over 65% in size
# How it was run: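 Luminescent readout of luciferin formed from 25 uM Luciferin-PPXE (KM level) by 20 nM CYP3A4 in 200 mM KPO4, with 60 min NADPH-driven reaction at room temperature after 10 min compound exposure. Ketoconazole (57 uM) defined 100% inhibition.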
SMILES,Potency [1],"activity change, positive = activation [2]",Potency [2]
C/C(CCN1CCCCc2nc(C)c(C)cc21)=N\O[C@@H](C)c1cn([C@H](CO)Cc2ccccc2)nn1,3.98 µM (active) and 5.01 µM (active),-72.3% [at 11.4 µM] and -80.4% [at 11.4 µM],
CCC1=C(OC(=O)N(CC)CC)N2C(=O)OC(=NCC3CC3)[C@]2(C)[C@H]2C1=CC[C@H]1C(=O)N(C)C(=O)[C@H]12,10 µM (active),,inactive
CC(C)(C)N1C(=O)[C@H]2[C@H]3[C@H](O)[C@H](O)C/C(=N/OC[C@@H](O)COCc4ccco4)[C@@H]3CC[C@@H]2C1=O,5.01 µM (active),-87.2% [at 11.4 µM],
CCCNC(=O)OC[C@@H]1O[C@H](CCO/N=C(\C)CCN2CCCCc3nc(C)c(C)cc32)C=C[C@@H]1Oc1ccc(OC)cc1,3.16 µM (active),-95.5% [at 11.4 µM],
CCC1=C2CC[C@H]3C(=O)N(CC)C(=O)[C@H]3[C@H]2[C@@]2(Cc3ccccc3)C(=O)N(CCOC)C(=O)N2C1=O,15.8 µM (active),,inactive
C#CCCCO/N=C1/C[C@@H](O)[C@@H](O)[C@@H]2[C@@H]3C(=O)N([C@@H](C)c4ccccc4)C(=O)[C@H]3CC[C@@H]12,3.98 µM (active),-86% [at 11.4 µM],
CCC1=C2CC[C@H]3C(=O)NC(=O)[C@H]3[C@H]2[C@@]2(Cc3ccccc3)C(=NCC3CC3)OC(=O)N2C1=O,15.8 µM (active),,inactive
CO[C@H]1COC(=O)[C@H](C)NC(=O)C/C=C\[C@@H](C)[C@@H](NS(=O)(=O)c2ccc(C)cc2)COC(=O)C/C=C\[C@@H]1C,3.98 µM (active),-80.3% [at 11.4 µM],
